In PubChem BioAssay AID652058 (Broad Institute, 2013):
In all, about 1,200 compounds went through this assay and about 870 (72%) were called active. Roughly 3% stayed inconclusive and do not appear here.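 How the source made its calls: active means every test run fits a falling curve whose half-maximal concentration is at most twice the top valid dose; inconclusive means runs disagree, or flat 30 to 70% inhibition, or poor fit; inactive means every run inactive: flat, rising or weaker potency.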 So high a share suggests a set chosen from earlier hits. The list is a sample of the results. Entries with a potency or affinity are not part of this list.

test: ZM109 Env clade C HIV-1 fusion inhibitors, dose response, HeLa effector, CEM target cells, luciferase, cherry-pick (AID 652058); conditions: HeLa Env/CEM cell fusion, 16-24 h; series mostly up to 35 µM

Activity change, negative = inhibition, inactive:
C[C@@H]1CN([C@@H](C)CO)C(=O)c2cccc(NC(=O)c3cnccn3)c2O[C@H]1CN(C)Cc1ccc(Cl)c(Cl)c1, CNC[C@@H]1Oc2c(N)cccc2C(=O)N([C@@H](C)CO)C[C@@H]1C, C[C@H]1CN([C@@H](C)CO)C(=O)c2cccc(NC(=O)C3CCCCC3)c2O[C@H]1CN(C)S(C)(=O)=O, c1csc(-c2csc3ncnc(NCCCN4CCOCC4)c23)c1, Oc1ccc(C=NNc2ccccn2)c(O)c1, COc1ccc(-c2nnc(Nc3nc4c(OC)cccc4s3)o2)cc1, CCn1ncc(C2=NOC(C(=O)Nc3ccc(C)cc3)C2)c1C (stereo not given), Cc1ccc(-n2nnnc2-c2cnn(-c3ccc(F)cc3)c2C(F)(F)F)cc1, C[C@@H]1CN([C@H](C)CO)C(=O)c2cc(NS(=O)(=O)c3ccc(F)cc3)ccc2O[C@H]1CN(C)Cc1ccc(C(F)(F)F)cc1, CNC[C@H]1Oc2c(NC(=O)Nc3ccc(C(F)(F)F)cc3)cccc2C(=O)N([C@@H](C)CO)C[C@H]1C, C[C@H](CO)N1C[C@H](C)[C@H](CN(C)C(=O)Nc2ccccc2)Oc2c(NS(=O)(=O)c3ccc(F)cc3)cccc2C1=O, Cc1ccc(-n2ncc3c(N4CCN(c5ccccc5)CC4)ncnc32)c(C)c1, Cc1ccc(Cn2ncc3c(N4CCN(c5ccc(C)cc5)CC4)ncnc32)cc1, COc1cccc(CNc2nc(NCc3ccccc3OC)nc3ccsc23)c1, CCOc1ccc(-c2cc(CCCC(=O)Nc3cccc(OC)c3)no2)cc1, Cc1cc(C(C)(C)C)oc1C(=O)N(CC(=O)NC1CCCC1)Cc1ccc(Cl)cc1, CCCc1cc(C(=O)NCc2ccc(OC)cc2)no1, CCN(CCn1cccn1)C(=O)CC1C(=O)NCCN1CCc1ccccc1 (stereo not given), O=C(CC1C(=O)NCCN1Cc1cccc(F)c1)NC1CCCCC1 (stereo not given), COc1ccc(-c2cn3c(C)c(C(=O)Nc4cccc(NC(C)=O)c4)sc3n2)cc1, Cn1cc(S(=O)(=O)N2CCOCC2)cc1C(=O)Nc1cccc(Cl)c1, COc1cccc(CN2CCC2(C)C(=O)Nc2cccc(Oc3ccccc3)c2)c1OC (stereo not given), CC(=O)c1ccc([C@H]2C[C@@]34CN(C(=O)OC(C)(C)C)S(=O)(=O)[C@H]3C[C@H]2O4)cc1, c1ccc(Cc2cnc(N3CCN(Cc4csc5ccccc45)CC3)nc2)cc1, O=C(NNC(=O)C(c1ccccc1)c1ccccc1)c1ccccn1, CC(C)(C)n1nc(Cc2cccc3ccccc23)c2c(N)ncnc21, C[C@@H]1CN([C@H](C)CO)C(=O)c2cccc(NC(=O)c3ccncc3)c2O[C@@H]1CN(C)Cc1ccc(C(=O)O)cc1, COc1ccccc1N1CCN(Cc2ccc(O)c3ncccc23)CC1, O=C(Nc1ccc(CN2CCOCC2)cc1)c1ccc(-c2cccc(Cl)c2)o1, Cc1cc(C)nc(/N=C(\N)Nc2ccc(CC(=O)OC(C)C)cc2)n1, CCC(=O)NC(=S)Nc1cccc(Cl)c1N1CCCCC1, COc1ccc([Si](C)(C)[C@H]2[C@H](CCO)O[C@@]3(C(=O)N(Cc4cccc(N5CCOC5=O)c4)c4ccccc43)[C@@H]2C)cc1, O=C(NCc1ccccc1)c1ccc(C(=O)NCc2ccccc2)cc1, O=C(Nc1cccn(Cc2c(Cl)cccc2Cl)c1=O)c1ccc(Cl)cc1, COc1ccc(OC2C(=O)N(Cc3ccc4c(c3)OCO4)C2c2cccs2)cc1 (stereo not given), CCOC(=O)c1cnc2ccc(OCC)cc2c1NCc1ccccc1OC, COc1ccc(NC(=O)C2(C)CCN2Cc2ccccc2OC(F)F)cc1OC (stereo not given), Cc1cc(C(=O)N2CCC(C(=O)O)CC2)c(C(F)(F)F)o1, CCOc1ccc(OCc2cccc(C(=O)N/N=C/c3cccnc3)c2)cc1, CCCOc1ccc(C(F)(F)F)cc1NC(=O)CCc1c(C)noc1C, Cc1ccc(C)c(CNc2ccc(S(=O)(=O)N3CCCCC3)cc2)c1, Cc1ccc(S(=O)(=O)N[C@H]2C=C[C@H](CC(=O)N3CCC(Cc4ccccc4)CC3)O[C@H]2CO)cc1, CCCNC(=O)C[C@H]1C[C@H]2c3cc(NC(=O)CN(C)C)ccc3O[C@H]2[C@@H](CO)O1, CCCNC(=O)C[C@H]1C[C@H]2c3cc(NC(=O)CN(C)C)ccc3O[C@H]2[C@H](CO)O1, O=C(Nc1ccc(F)cc1)Nc1ccc2c(c1)[C@H]1C[C@@H](CC(=O)N3CCCCC3)O[C@H](CO)[C@H]1O2, O=C(C[C@@H]1C[C@H]2c3cc(NC(=O)NC4CCCCC4)ccc3O[C@H]2[C@@H](CO)O1)NCc1ccncc1, O=C(C[C@@H]1C[C@H]2c3cc(NC(=O)Nc4ccc(F)cc4)ccc3O[C@H]2[C@H](CO)O1)NCC1CC1, CN1CCN(C(=O)C[C@H]2C[C@@H]3c4cc(NS(C)(=O)=O)ccc4O[C@@H]3[C@H](CO)O2)CC1, O=C1c2cccnc2C(Nc2ccc(S(=O)(=O)N3CCCCC3)cc2)N1Cc1ccccc1 (stereo not given), COc1ccc(COC(=O)C2=C(C)NC(=O)NC2c2ccc(OC)cc2)cc1 (stereo not given), Cc1cccc(NC(=O)C2CCN(S(=O)(=O)c3ccc4c(c3)OCCCO4)CC2)n1, CCc1ccc(-c2nc(CN3CCC(C(=O)NCCc4ccc(OC)c(OC)c4)CC3)c(C)o2)cc1, O=C(Nc1ccc(N2CCN(C(=O)c3ccccc3)CC2)c(Cl)c1)c1cccnc1, COc1ccccc1CCNCc1ccc(OC)c(OCc2ccccc2)c1, CCN1C(=O)[C@H]2[C@@H](c3ccc(C(F)(F)F)cc3)N[C@]3(CCCN(Cc4ccccc4)C3=O)[C@H]2C1=O, Cc1ccc(-n2nc3c(c2NC(=O)c2ccco2)CS(=O)C3)cc1 (stereo not given), FC(F)(F)c1nc(-c2cccs2)ncc1-c1nnnn1-c1ccc(Cl)cc1, C[C@H](CO)N1C[C@H](C)[C@H](CN(C)S(=O)(=O)c2ccc(F)cc2)Oc2ccc(NS(=O)(=O)c3ccccc3)cc2CC1=O, Cc1ccc(S(=O)(=O)Nc2ccc3c(c2)C(=O)N([C@H](C)CO)C[C@@H](C)[C@H](CN(C)S(=O)(=O)c2ccc(F)cc2)O3)cc1, C=CCN1C(=S)CC(c2ccccc2)=Nc2ccccc21, CC1CCCN(C(=O)c2ccc(S(=O)(=O)N3CCC(c4nc5ccccc5s4)CC3)cc2)C1 (stereo not given), CS(=O)(=O)Nc1ccc2c(c1)[C@H]1C[C@H](CC(=O)NCc3ccc(-c4ccccc4)cc3)O[C@H](CO)[C@H]1O2, CS(=O)(=O)Nc1ccc2c(c1)[C@@H]1C[C@@H](CC(=O)N3CCc4ccccc4C3)O[C@H](CO)[C@@H]1O2, CS(=O)(=O)Nc1ccc2c(c1)[C@H]1C[C@H](CC(=O)N3CCc4ccccc4C3)O[C@H](CO)[C@H]1O2, CCN(c1nc(N)c(C(=O)N=C(N)N)nc1Cl)C(C)C, CCN(CC)CCN(C(=O)c1cc(Cl)sc1Cl)c1nc2cc3c(cc2s1)OCO3, CCC(=O)N(C)C(c1ccccc1Cl)c1nnnn1-c1c(C)cccc1C (stereo not given), O=C(O)C[C@@H]1C=C[C@H](NC(=O)Nc2ccccc2)[C@H](CO)O1, O=C(O)C[C@@H]1C=C[C@@H](NC(=O)Nc2ccccc2)[C@H](CO)O1, Cc1nc2ccccc2c2oc(C(=O)NCc3ccc4c(c3)OCO4)cc12, O=C(Nc1ccc(Cl)cc1)C1CCCN(C2=NS(=O)(=O)c3ccccc32)C1 (stereo not given), C[C@H]1CN([C@@H](C)CO)C(=O)Cc2cc(NS(=O)(=O)c3ccccc3)ccc2O[C@@H]1CN(C)Cc1ccc(Cl)c(Cl)c1, COc1cc(-c2c(-c3cc(OC)c(OC)c(OC)c3)noc2C)ccc1F, O=C(Nc1nc(COc2ccccc2)cs1)C12CC3CC(CC(C3)C1)C2, COCCCn1c(-c2ccc(S(=O)(=O)N3CCOCC3)cc2)csc1=Nc1ccccc1, CC1Cc2cc(-c3csc(NC(=O)Cc4cccs4)n3)ccc2N1S(C)(=O)=O (stereo not given), COc1ccc(S(=O)(=O)n2ccc(-c3ccc(OCCN(C)c4ccccn4)cc3)n2)cc1, COc1ccccc1S(=O)(=O)Cc1ccc(C(=O)N2CCN(c3cccc(Cl)c3)CC2)o1, O=C(c1ccccc1F)N1CCN(Cc2cccc(Cl)c2)CC1, COc1ccc(OCC(=O)Nc2ccccc2N2CCCCC2)cc1, CCOC(=O)C1CCN(C(=O)c2ccc3c(c2)C(=O)N(c2ccccc2C)C3=O)CC1, Cc1cc(Cl)ccc1OCC(=O)NNC(=O)C1CSC2(C)CCC(=O)N12 (stereo not given), CS(=O)(=O)N1CCN(c2ccccc2NC(=O)C(c2ccccc2)c2ccccc2)CC1, O=C(c1ccc(Cl)s1)N1CCN(c2nc3ccccc3s2)CC1, CCOC(=O)c1cccc(NS(=O)(=O)c2ccc(NC(C)=O)cc2)c1, O=C(Nc1ccc(CN2CCS(=O)(=O)CC2)cc1)c1ccc(C(F)(F)F)cc1, O=C(Nc1cc2c3c(c1)CC(=O)N3CCC2)c1ccc(Cl)cc1, C=CC[n+]1c(-c2ccc(C)cc2)csc1NNC(=O)Nc1ccccc1, Cc1noc(C)c1S(=O)(=O)N(C)C[C@H]1Oc2ccc(NC(=O)Nc3ccccc3)cc2CC(=O)N([C@H](C)CO)C[C@H]1C, N#C/C(=N\Nc1ccc(Cl)cc1)C(=O)c1ccccc1
